Screening results: PubChem BioAssay, National Center for Advancing Translational Sciences (NCATS)
Most compounds without a hit are left out; they make up all but 8.9% or so of the library.
MCF10A rereplic = inducers of DNA re-replication in MCF 10A breast cells; AID 624296; actives 2.9% (n = 350,000); Potency, µM (doses to about 46.1 µM), usual class: activators; MCF 10A DNA re-replication, Hoechst nuclear intensity, 48 h; also: nearly all actives have a fitted effect of over 50% in size
SW480 rerep = inducers of DNA re-replication in SW480 colon cancer cells. SW480 DNA re-replication, Hoechst DNA content imaging, 48 h. Potency, µM (highest dose often 46.1 µM), most hits filed as activators. actives 1.8% (n = 340,000). AID 624297; also: nearly all actives have a fitted effect of over 55% in size
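Quantitative HTS format with DMSO vehicle controls; 48 hr drug incubation at 37 C, then 40 min Hoechst staining and scanning imager measurement at 405 nm excitation.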
KB-V1 cytotox = KB-V1 MDR subline cytotoxicity; Potency, µM (series often up to 46.1 µM), usual class: cytotoxic; actives 3.4% (n = 400,000); AID 1347076; KB-V1 MDR cells viability, CellTiter-Glo, 72 h; also: nearly all actives have a fitted effect of over 60% in size
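KB-V1 MDR subline cells in DMEM (phenol-red free, 10% FBS) exposed to compounds in qHTS concentration series for 72 h at 37 degrees C. Viability read by CellTiter-Glo luminescence; concentration-effect curves fitted after normalization and correction.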
KB-3-1 cytotox = kills parental KB-3-1 adenocarcinoma cells. KB-3-1 viability, CellTiter-Glo ATP luminescence, 72 h. Potency, µM (highest dose often 46.1 µM), actives largely listed as cytotoxic. actives 1.4% (n = 400,000); also: nearly all actives have a fitted effect of over 60% in size
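Cytotoxicity in the drug-sensitive parental line KB-3-1 was scored as loss of CellTiter-Glo luminescence following 72 h incubation with compound. Values come from curve fitting of normalized concentration-response data.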
DRD3 antagonist = D3 dopamine receptor (human) antagonism. D3R cells, DiscoveRx beta-arrestin luminescence, antagonist mode; hits give low values. max response, negative = inhibition, %. actives 2.5% (n = 360,000). AID 652054; in the data active = max response below about -50%; inconclusive = no clear call, values can overlap the other calls
Target sequence (P35462 whole entry, looked up): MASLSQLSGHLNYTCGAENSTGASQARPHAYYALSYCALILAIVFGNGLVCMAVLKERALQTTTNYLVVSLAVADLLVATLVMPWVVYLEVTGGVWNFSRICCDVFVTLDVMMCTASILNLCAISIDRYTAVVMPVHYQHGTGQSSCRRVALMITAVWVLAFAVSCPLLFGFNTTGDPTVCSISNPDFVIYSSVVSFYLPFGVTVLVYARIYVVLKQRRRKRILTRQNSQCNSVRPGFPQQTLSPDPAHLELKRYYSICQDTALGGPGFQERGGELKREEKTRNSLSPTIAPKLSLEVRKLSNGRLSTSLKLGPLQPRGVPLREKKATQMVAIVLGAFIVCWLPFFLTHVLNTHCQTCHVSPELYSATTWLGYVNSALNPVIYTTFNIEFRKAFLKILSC
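Cells expressing the human receptor were seeded at 1500 cells/well, incubated overnight at 37 degrees C in 5% CO2, then exposed to library compounds with dopamine controls for 90 minutes at 37 degrees C before luminescent detection.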
D3 ag = activates the human D3 dopamine receptor; D3R DiscoveRx beta-arrestin cells, luminescence, 90 min; max activation, %; actives 0.58% (n = 410,000); in the data active = max activation above about 30%
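Agonist mode: compounds and dopamine controls were applied to plated cells for 90 min at 37 degrees C after an overnight attachment at 1500 cells/well. Luminescent read-out followed 30 - 60 minutes at room temperature with DiscoveRx detection reagent.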
Large screens that a line does not name were inactive. Unless noted, calls follow the shape of the dose curve; as a rule, active = well fitted curve in the direction sought with a large enough effect; inconclusive = small, poorly fitted or top-dose-only effect, or another doubt; inactive = no such curve, though single readings can be large; an effect the other way counts as inactive or inconclusive.

Cc1ccc(C(=O)N[C@@H](C)CN2C3=NC[C@H](C(C)C)N3C[C@H]2Cc2ccc(O)cc2)cc1Br	KB-3-1 cytotox inconclusive
CC(C)CNC(=S)NNC(=O)c1csc2ccccc12	KB-V1 cytotox 15µM, DRD3 antagonist -66
O=C(Nc1ccc(N2CCCC2)cc1)c1cc(Br)ccc1Cl	MCF10A rereplic inconclusive, SW480 rerep inconclusive, KB-V1 cytotox inconclusive, KB-3-1 cytotox 20.6µM
OCC[C@H]1C[C@H](O)[C@@H](O)[C@]2(Cc3ccccc3O2)O1	DRD3 antagonist -68
C=CCc1cc(Cl)ccc1OCCOCCNC(C)CC (stereo not drawn)	MCF10A rereplic inconclusive, SW480 rerep inconclusive, DRD3 antagonist inconclusive
Cc1cccc(OCC(=O)Nc2nonc2-c2ccc(Br)cc2)c1C	none (no result: MCF10A rereplic, SW480 rerep, DRD3 antagonist)
COc1cccc(C#Cc2c(C=O)n(C)c3ccccc23)c1	MCF10A rereplic inconclusive, SW480 rerep 2.3µM, KB-V1 cytotox inconclusive, D3 ag 56
Cc1ccccc1-c1cccc([C@@H]2C[C@H]3[C@H](CON3C)CN2Cc2ccccc2)c1	MCF10A rereplic 18µM
COc1ccccc1C1CCN(Cc2cccc([N+](=O)[O-])c2)CC1	KB-V1 cytotox inconclusive, DRD3 antagonist -95
COc1cccc(CN2CCc3nc(N4CCN(c5ncccn5)CC4)ncc3C2)c1	KB-3-1 cytotox inconclusive (no result: MCF10A rereplic, SW480 rerep, DRD3 antagonist)
CCc1ccccc1NC(=O)CN(C)S(=O)(=O)c1cccc2nsnc12	none (no result: MCF10A rereplic, SW480 rerep, DRD3 antagonist)
Cc1cccc(N(Cc2cc3cc(C)ccc3[nH]c2=O)C(=O)c2cccs2)c1	MCF10A rereplic 10µM
COc1ccc(Br)cc1CN1CCN(Cc2c[nH]c3ccccc23)CC1	MCF10A rereplic inconclusive, SW480 rerep inconclusive, KB-V1 cytotox inconclusive, DRD3 antagonist -90
N#CC1=C(C2CC2)CC(c2ccccc2)C(C#N)=C1N (stereo not drawn)	KB-V1 cytotox 23µM
COc1ccc(CCC(=O)NCc2ccc3c(c2)CCN3C(=O)c2ccc(Cl)cc2)cc1	none (no result: MCF10A rereplic, SW480 rerep, DRD3 antagonist)
Nc1cc([N+](=O)[O-])ccc1Nc1ccc(O)cc1	DRD3 antagonist -55
CCC(C)(C)C1CCc2[nH]nc(C(=O)NCc3ccccn3)c2C1 (stereo not drawn)	MCF10A rereplic inconclusive
COc1cc(CN2CCCC(C(=O)c3ccc4c5c(cccc35)CC4)C2)cc(OC)c1O (stereo not drawn)	MCF10A rereplic 21µM, SW480 rerep inconclusive, KB-3-1 cytotox inconclusive, DRD3 antagonist inconclusive
COc1ccc(C(=O)N/N=C/c2ccc(OC)c(CSc3ccccn3)c2)cc1	none
COc1ccc(-c2nnc(NC(=O)Nc3ccc4ccccc4c3)s2)cc1OC	none (no result: MCF10A rereplic, SW480 rerep, DRD3 antagonist, D3 ag)
O=C(c1ccccc1Br)N(Cc1ccccc1F)C1CCS(=O)(=O)C1 (stereo not drawn)	none (no result: MCF10A rereplic, SW480 rerep, DRD3 antagonist)
c1ccc(-n2nnnc2NCCc2c[nH]c3ccccc23)cc1	DRD3 antagonist -52
Cc1ccc(CNC(=O)CN2C(=O)C3CCCCN3c3ccc(C(=O)N4CCCC4)cc32)cc1 (stereo not drawn)	none (no result: MCF10A rereplic, SW480 rerep, DRD3 antagonist)
Cc1ccc(NC(=O)Cc2ccc3c(c2)CCCC3)cc1C	none
CCOC(=O)c1c(-c2cccc([N+](=O)[O-])c2)csc1N	none
Cc1nn(Cc2ccc(F)cc2)c(C)c1NC(=O)c1nn(C)cc1Cl	KB-V1 cytotox 9.2µM
c1ccc(Cn2nnnc2C(c2cccs2)N2CCCCCC2)cc1 (stereo not drawn)	KB-V1 cytotox 16µM
CCOC(=O)CN(C(=O)CSc1nnc(CNc2ccc(F)cc2)o1)c1ccccc1	DRD3 antagonist -79.8
COc1nc(Nc2cccc(F)c2)nc(OC)n1	KB-V1 cytotox 6.5µM, KB-3-1 cytotox inconclusive
CCCCN(C)C(=O)c1sc(=O)n(Cc2c(C)cccc2C)c1C	KB-V1 cytotox inconclusive, KB-3-1 cytotox inconclusive, DRD3 antagonist inconclusive (no result: MCF10A rereplic, SW480 rerep)
